Laboratory results published in PubChem BioAssay AID1851 (National Center for Advancing Translational Sciences (NCATS), 2009).
Where “and” joins values, the source holds several entries; their conditions need not be identical. Equal values may be shown once. Hit rate of the full screen: of about 16,000 compounds, about 2,600 (16%) were called active. Another 20% or so got no clear call; they are omitted. The list is a sample of the results. Unmarked numbers belong to inactive results. The call rests on the fitted dose curve; in most records, active means well fitted curve in the direction sought with a large enough effect; inconclusive means small, poorly fitted or top-dose-only effect, or effect the other way; inactive means no such curve, though single readings can be large or run the other way.

biological target: Cytochrome P450 2D6 (Homo sapiens) (UniProt P10635); assay: Cytochrome panel assay with activity outcomes; conditions: recombinant CYP, pro-luciferin dealkylation, luminescence, p450-cyp2d6; series mostly up to 57.1 µM
Sequence (P10635 whole entry, looked up): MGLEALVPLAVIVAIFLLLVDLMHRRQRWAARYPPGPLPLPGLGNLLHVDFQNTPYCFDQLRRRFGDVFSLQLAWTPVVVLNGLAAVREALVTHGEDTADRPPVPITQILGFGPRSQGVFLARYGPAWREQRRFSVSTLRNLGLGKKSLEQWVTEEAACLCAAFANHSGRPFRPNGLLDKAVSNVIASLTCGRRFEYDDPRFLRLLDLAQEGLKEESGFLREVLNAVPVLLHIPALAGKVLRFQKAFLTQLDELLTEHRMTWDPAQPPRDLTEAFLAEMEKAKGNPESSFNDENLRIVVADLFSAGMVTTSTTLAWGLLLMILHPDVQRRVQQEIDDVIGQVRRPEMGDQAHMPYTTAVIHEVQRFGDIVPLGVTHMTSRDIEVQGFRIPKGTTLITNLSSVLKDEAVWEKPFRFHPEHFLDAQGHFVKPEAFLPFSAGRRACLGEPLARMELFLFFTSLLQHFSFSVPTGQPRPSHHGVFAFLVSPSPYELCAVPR
On the % scale 0 is the no-effect control and ±100 the full control effect.

Compound | AC50 | activity, negative = inhibition
CSC1=N/C(=C\c2ccc3c(c2)OCO3)C(=O)S1 | inactive | 
C[C@@H](C(=O)NCc1cccc2ccccc12)[C@H]1C[C@]1(C)[C@H](NC(=O)OCc1ccccc1)c1ccccc1 | inactive | 
O=C(CSc1ccc(Cl)cc1)Nc1cccc(NC(=O)c2ccco2)c1 | 6.31 µM (active) | 
ON(CCc1ccccn1)Cc1ccccc1 |  | -0.364% [at 11.4 µM]
Cc1ccc(CSc2nnc(-c3ccncc3)n2CC2CCCO2)cc1 (configuration not stated) | inactive | 
COc1cc(C(=O)Oc2ccccc2/C=N/NC(=O)c2ccc(C)cc2)cc(OC)c1OC | inactive | 
Cc1cccc(C)c1-n1c(SCC(=O)NCc2ccco2)nc2ccccc2c1=O | 28.2 µM (active) | 
C[C@@]12C=CC(=O)C=C1CC[C@@H]1[C@@H]2[C@H](O)C[C@]2(C)[C@@H]1CC[C@]2(O)C(=O)CO | inactive | 
CN(C)c1ccc(/C=N\NC(=O)c2cnc3ccccc3c2)cc1 |  | 5.04% [at 11.4 µM]
COC(=O)C(NNc1ccccc1)(NC(=O)c1ccccc1F)C(F)(F)F (configuration not stated) | inactive | 
O=c1cc(N2CCN(c3ccccc3)CC2)[nH]c(=O)n1C1CCCCC1 | inactive | 
COc1ccc(OC)c(NC(=O)c2cc3n(n2)C(C(F)(F)F)CC(c2ccc4c(c2)OCO4)N3)c1 (configuration not stated) | inactive | 
COc1ccc(-c2cn3c(C)c(C(=O)NCCN4CCOCC4)sc3n2)cc1 | inactive | 
COc1ccc(-n2ccnc2SCC(=O)Nc2ccccc2)cc1 | 17.8 µM (active) | 
CCOC(=O)N1CCC(NC(=O)C2CCN(S(=O)(=O)N3CCCC3)CC2)CC1 | inactive | 
COc1ccccc1-c1nc(NC2CC2)c2ccccc2n1 | 20 µM (active) | 
Cn1c(=O)c2[nH]c(-c3ccc(S(=O)(=O)O)cc3)nc2n(C)c1=O | inactive | 
CC1CCN(CCCCOc2ccccc2[N+](=O)[O-])CC1 | 0.251 µM (active) | 
COc1ccccc1C(c1nnnn1C(C)(C)C)N1CCCc2ccccc21 (configuration not stated) | inactive | 
CCCCSc1nc(C)cc(NC(=S)Nc2ccc(OC)cc2)n1 | inactive | 
Cc1nn(C(C)C(=O)Nc2ccc(Cl)cn2)c(C)c1[N+](=O)[O-] (configuration not stated) | inactive | 
CCOc1ccc(-c2nn(-c3ccccc3)cc2/C=C2\SC(N)=NC2=O)cc1C | inactive | 
O=c1c(-c2cccs2)nc2cnc(Nc3ccccc3)nc2n1C[C@H]1CCCO1 | inactive | 
Cc1cccc(C(=O)NC2CCN(C(=O)N3CCOCC3)CC2)c1 | inactive | 
O=c1onc2cnc3ccccc3n12 | inactive | 
COc1ccc(Oc2ncc3nc(-c4cccs4)c(=O)n(C)c3n2)cc1 | inactive | 

Compound | AC50 | activity, negative = inhibition
O=C(CCCN1CC=C(n2c(=O)[nH]c3ccccc32)CC1)c1ccc(F)cc1 | 3.16 µM (active) | 
COc1ccccc1-c1cncnc1NCc1ccccc1 | 15.8 µM (active) | 
CCOC(=O)c1c(NC(=O)Cn2nc([N+](=O)[O-])c(Br)c2C)sc2c1CCC(C)C2 (configuration not stated) | inactive | 
COc1cc(Cl)c(C)cc1NC(=O)CNC(=O)Cn1cnc2ccccc2c1=O | inactive | 
COc1ccc(-n2c(=O)c(-c3cccs3)nc3cnc(N4CCOCC4)nc32)cc1 | inactive | 
C[N+]1(C)CCC(OC(=O)C(c2ccccc2)c2ccccc2)CC1 | inactive | 
CCOC(=O)c1ccc(S(=O)(=O)N2CCN(C)CC2)cc1 | inactive | 
Cc1ccc(N=CC2=C(O)CC(c3ccco3)CC2=O)cc1 (configuration not stated) | inactive | 
CC(C)(C)c1ccc(OCC(=O)O)c(Cl)c1 |  | 12.8% [at 11.4 µM]
CCc1nnc(SCc2ccc(OC(C)C)cc2)n1N | inactive | 
FC(F)(F)c1ccccc1-c1ccc2ncnc(N3CCOCC3)c2c1 | inactive | 
O=C(Nc1ccccc1)N1CC[C@@]2(CCCN(C(=O)c3cc(C(F)(F)F)cc(C(F)(F)F)c3)C2)C1 | 15.8 µM (active) | 
O=C1C[C@@H](O)[C@@H](O)[C@H]2[C@@H]3C(=O)N(C[C@@H]4CCCO4)C(=O)[C@@H]3CC[C@H]12 |  | 4.56% [at 11.4 µM] and 6.17% [at 11.4 µM]
S=C(NCc1ccco1)N1CCN(C(c2ccccc2)c2ccccc2)CC1 | 7.94 µM (active) | 
O=C(c1csnn1)N1CCC2(CC1)CCN(c1ccncc1)CC2 | inactive | 
COc1ccccc1CNC(=O)C1CC(=O)N(C2CCCC2)C1 (configuration not stated) | inactive | 
CCOC(=O)CC(Nc1nc(N2CCOCC2)nc(N2CCOCC2)n1)c1ccccc1Cl (configuration not stated) | inactive | 
O=C(c1cc(C(F)(F)F)cc(C(F)(F)F)c1)N1CCC[C@@]2(CCN(c3ccccc3)C2)C1 | inactive | 
Fc1ccc2nc(Nc3nc4c(s3)CCCC4)sc2c1 | inactive | 
O=C(CN1C(=O)NC2(CCCC2)C1=O)NCCC1=CCCCC1 | inactive | 
CCCCCn1c(CN2CCCCC2C)nc2c1c(=O)n(C)c(=O)n2C (configuration not stated) | 14.1 µM (active) | 
Cn1cccc1C(=O)N1CCC2(CC1)CCN(c1ccccn1)CC2 | inactive | 
O=C(CSc1nc2ccccc2s1)N1c2ccccc2Sc2ccccc21 | inactive | 
COC(=O)[C@@]1(Cc2ccccc2)[C@H]2c3cc(C(=O)N4CCCC4)n(Cc4nc5ccccc5[nH]4)c3C[C@H]2CN1C(=O)c1ccccc1 | 7.94 µM (active) | 
Clc1ccc(Sc2cc(N3CCOCC3)nc(-c3ccccc3)n2)cc1 | inactive | 
C/C(=N\OC(=O)c1ccc(F)cc1)c1nccs1 | 12.6 µM (active) | 

Compound | AC50 | activity, negative = inhibition
COc1ccc(N2CCN(C(=O)CSc3nnc4c5cc(C)ccc5n(C)c4n3)CC2)cc1 | inactive | 
C[C@@H](NC(=O)/C(C#N)=C/c1ccc(O)c(O)c1)c1ccccc1 | inactive | 
Cc1ccnc(NS(=O)(=O)c2ccc(N)cc2)n1 | inactive | 
CCCCc1nc(SCC(=O)Nc2ncccn2)n[nH]1 | inactive | 
CCCNC(=O)OC[C@H]1O[C@@H](CCO/N=C\[C@@H](NS(=O)(=O)c2ccc(C)cc2)[C@H](C)/C=C\CC(=O)OC)C=C[C@@H]1Oc1ccc(OC)cc1 |  | -7.16% [at 11.4 µM]
Cc1noc(C)c1C(=O)N1CCC[C@@]2(CCN(Cc3nccs3)C2)C1 | inactive | 
COc1cccc(-c2nc(NCCN3CCOCC3)c3ccccc3n2)c1 | 12.6 µM (active) | 
N#Cc1c(SCC(N)=O)nsc1SCc1ccccc1Cl | inactive | 
CC(=O)NS(=O)(=O)c1ccc(NC(=S)NC(=O)c2ccco2)cc1 | inactive | 
O=C(Nc1cccc(F)c1)N1CCCC2(CCN(C(=O)c3cc(C(F)(F)F)cc(C(F)(F)F)c3)CC2)C1 | inactive | 
COc1ccccc1CNc1cc(-c2cccnc2)ncn1 | 5.01 µM (active) | 
COc1cc2nc(N3CCN(C(=O)c4ccco4)CC3)nc(N)c2cc1OC | inactive | 
CCN(CC)c1ccc(NC(=O)CSc2nnc3nc(C)cc(C)n23)cc1 | inactive | 
COc1cc(OC)c(C#N)c(S(=O)(=O)Cc2ccccc2)c1 | inactive | 
COc1ccc(-n2c(N)c(C(=O)NCc3ccco3)sc2=S)cc1 | inactive | 
Cn1c(=O)c(-c2ccc(F)cc2)nc2cnc(N3CCOCC3)nc21 | inactive | 
CN1C(=O)C[C@H](c2ccccc2)C1=O |  | 4% [at 25.6 µM]
Cc1ccc2c(c1)/C(=N/OC(=O)c1ccc(F)cc1)CCS2 | inactive | 
O=C(CSC1=NCCS1)N1CCN(c2ccc(Cl)cc2)CC1 | inactive | 
COc1ccc(NC(=O)N2CC[C@@]3(CCCN(C(=O)c4ccc(OC)cc4)C3)C2)cc1 | inactive | 
C[N+]1(C)C[C@@H](O)C[C@@H]1C(=O)[O-] | inactive | 
COc1ccc(S(=O)(=O)N(CCc2ccccc2)CC(=O)N2CCOCC2)cc1 | inactive | 
Cc1cc(C)n(C(=O)CCCCCCCCC(=O)n2nc(C)cc2C)n1 | inactive | 
CC(C)CC(=O)N1CCC(N2CCN(c3ccccc3)CC2)CC1 | inactive | 
CC1(C)C(=O)C(c2ccccc2)=C2CN3C(=O)N(CCc4ccccc4)C(=O)C3(Cc3ccccc3)C=C21 (configuration not stated) | inactive | 
COc1ccc(CCNC(=O)c2ccccc2NC(=O)c2ccco2)cc1OC | inactive | 

Compound | AC50 | activity, negative = inhibition
O=C(c1cnccn1)N1CCC2(CC1)CN(Cc1cc(C(F)(F)F)cc(C(F)(F)F)c1)C2 | 0.398 µM (active) | 
CCN(CC)CCCNC(=O)C1CCC(=O)N(c2ccc(OC)cc2)C1c1ccc(F)cc1 (configuration not stated) | inactive | 
O=C(CCN1CCc2ccccc2C1)Nc1ccc(F)cc1 | 2.24 µM (active) | 
Fc1cccc(CSc2ncnc3c2ncn3[C@H]2CCCS2)c1 |  | 8.45% [at 11.4 µM]
Cc1ccc(NC2c3ncccc3C(=O)N2Cc2ccc(F)cc2)cc1 (configuration not stated) | inactive | 
Cc1ccc(CSc2nnc3c(n2)OC2(Nc4ccccc4-3)C(=O)Nc3ccc(F)cc32)cc1 (configuration not stated) | 25.1 µM (active) | 
c1ccc2cc(NCNc3ccc4ccccc4c3)ccc2c1 | 1 µM (active) | 
CCOc1cccc(OCCCNCCCOC)c1 | 11.2 µM (active) | 
CC1CCCN(CCCNC(=O)C2CC(=O)N(c3ccc(F)c(Cl)c3)C2)C1 (configuration not stated) | 15.8 µM (active) | 
COC(=O)c1c(-c2cc(OC)c(OC)c(OC)c2)c2ccc(OCc3ccccn3)cc2c(=O)n1-c1ccc(N)cc1 | inactive | 
CCN(CC)c1ccc(NC(=O)c2cnn(CC)c2)cc1 | inactive | 
CCCS(=O)(=O)N1CCCC(C(=O)NCC2CCCO2)C1 (configuration not stated) | inactive | 
CCOC(=O)C1=C(C)NC(=O)NC1c1ccoc1 (configuration not stated) | inactive | 
Cc1cc(C)c(O)c(Cc2cccc(Cc3cc(C)cc(C)c3O)c2O)c1 |  | 12.6% [at 11.4 µM]
COc1c(C)c2c(c(O)c1C/C=C(\C)CCC(=O)O)C(=O)OC2 | inactive | 
COCCNc1nc(-c2c(C)noc2C)nc2ccccc12 | inactive | 
O=C(OCn1ncc(Cl)c(Cl)c1=O)c1cccc(C(F)(F)F)c1 | inactive | 
CNc1cc(-c2ccccc2C(F)(F)F)ncn1 | inactive | 
CCCCOC(=O)CCc1c(C)[nH]c(=O)c(C#N)c1C | inactive | 
Cn1ncc([N+](=O)[O-])c1C(=O)N1CCOCC1 | inactive | 
Cc1cccc(Cn2ncc(Cl)c(Cl)c2=O)c1 | inactive | 
Cc1cnc(CNc2ncnc3ccc(-c4cccc(C#N)c4)cc23)cn1 | inactive | 
CCc1c(C(C)O)oc2ccc3c(C)cc(=O)oc3c12 (configuration not stated) | inactive | 
O=C(Oc1ccccc1)N1CCC[C@@]2(CCN(c3ccccn3)C2)C1 | 7.94 µM (active) | 
